# The panel holds about 83,000 compounds, 20% with a hit somewhere; the sample as a whole holds those more often.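 A percent growth of 40 corresponds to 60% growth inhibition; 0 means no net growth; -100 means all cells died. Active threshold: below 10.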 Unmarked numbers belong to inactive results. Active and inactive are the calls of the source.
# Experiments:
# Test in all cases: NCI-60 one-dose screen, 48 h (100 = growth as untreated, 0 = no growth, -100 = all killed)
# Conditions in all cases: 10 µM unless noted
# NCI-H23 lung = tested on: NCI-H23 lung
# NCI-H226 lung = tested on: NCI-H226 lung
# NCI-H322M lung = tested on: NCI-H322M lung
# HOP-62 NSCLC = tested on: HOP-62 NSCLC
# NCI-H460 lung = tested on: NCI-H460 lung
# HOP-92 NSCLC = tested on: HOP-92 NSCLC
# NCI-H522 lung = tested on: NCI-H522 lung
# A549/ATCC NSCLC = tested on: A549/ATCC NSCLC
# 786-0 renal = tested on: 786-0 renal
# DU-145 prostate = tested on: DU-145 prostate
# K-562 leukemia = tested on: K-562 leukemia
# MALME-3M melanoma = tested on: MALME-3M melanoma
# MDA-MB-231 breast = tested on: MDA-MB-231 breast
# RXF 393 renal = tested on: RXF 393 renal
# SF-268 CNS = tested on: SF-268 CNS
# SF-295 CNS = tested on: SF-295 CNS
# SF-539 CNS = tested on: SF-539 CNS
# UACC-257 melanoma = tested on: UACC-257 melanoma
# M14 melanoma = tested on: M14 melanoma
SMILES,growth (NCI-H23 lung),growth (NCI-H226 lung),growth (NCI-H322M lung),growth (HOP-62 NSCLC),growth (NCI-H460 lung),growth (HOP-92 NSCLC),growth (NCI-H522 lung),growth (A549/ATCC NSCLC),growth (786-0 renal),growth (DU-145 prostate),growth (K-562 leukemia),growth (MALME-3M melanoma),growth (MDA-MB-231 breast),growth (RXF 393 renal),growth (SF-268 CNS),growth (SF-295 CNS),growth (SF-539 CNS),growth (UACC-257 melanoma),growth (M14 melanoma)
CN1CCN(c2ccc3nc(/N=C/c4ccc5sc(-c6ccc([N+](=O)[O-])cc6)nc5c4)sc3c2)CC1,99.4%,97.9%,105%,120%,103%,111%,95%,98.6%,101%,106%,90.6%,96.7%,112%,129%,111%,96%,93.4%,101%,104%
CCN(CC)CCNc1ccc(C)c2sc3cc(C)ccc3c(=O)c12,72.3%,95.5%,68.8%,62.9%,43%,25.2%,44.2%,56.2%,42.9%,67%,-19.6% (active),72.5%,19.4%,59.1%,59.1%,72.9%,76.3%,65.5%,-46.2% (active)
O=C(CCl)N1c2cccc3cccc(c23)N(C(=O)CCl)C1c1cn(-c2ccccc2)nc1-c1cccc([N+](=O)[O-])c1,90.1%,98.8%,104%,94.5%,103%,117%,77.1%,107%,95.5%,98%,33.3%,108%,85.7%,99.9%,99.4%,103%,96.5%,103%,84.8%
O=C(/C=C/C12c3ccccc3C(c3ccccc31)C1C(=O)NC(=O)C12)c1ccccc1 (centres undefined),6.51% (active),11%,17.6%,34.8%,1.66% (active),3.17% (active),39.1%,26.3%,27.1%,19.4%,13.5%,47.5%,14%,-13.1% (active),29.6%,28.2%,18.5%,46.6%,19.6%
CCOC(=O)c1ccc(NC(=O)CCCN(CC)CC)cc1,95.4%,103%,92.4%,101%,107%,78%,63.6%,90.5%,87.2%,105%,97.7%,98.5%,114%,130%,104%,103%,103%,108%,91.3%
O=C(NCCOCCOCCOCCNC(=O)c1cc2c(o1)C(=O)c1ccccc1C2=O)NC12CC3CC(CC(C3)C1)C2,-45.7% (active),-80.4% (active),-59.5% (active),-58% (active),-71% (active),43.5%,-27.7% (active),-47.6% (active),3.51% (active),-96% (active),7.09% (active),-94.5% (active),18.5%,-52.9% (active),-5.16% (active),-91.9% (active),-63.5% (active),-77% (active),-40.2% (active)
NC(N)=N/N=C(/c1ccccc1)c1ccccc1F,34.4%,14.4%,62%,17.5%,13.2%,57.8%,4.97% (active),28.4%,-26.2% (active),15%,4% (active),35.7%,22.1%,43%,51.8%,11.8%,2.84% (active),68.1%,-45.4% (active)
COc1cc(-c2cccc([N+](=O)[O-])c2)c(-c2nc(-c3ccccc3)c(-c3ccccc3)n2C2CC2)cc1OC,68%,62.5%,71.9%,92.6%,55.5%,34.6%,44%,44.7%,73.3%,87.1%,32.6%,74.2%,72.4%,69.1%,77%,42.7%,88.5%,56.8%,40%
C=C(C)[C@@H]1CC[C@]2(CO)CC[C@]3(C)[C@H](CC[C@@H]4[C@@]5(C)C=C(C#N)C(=O)C(C)(C)[C@@H]5CC[C@]43C)[C@@H]12,16.6%,25.6%,21.4%,23.2%,-7.1% (active),8.38% (active),24.1%,12.6%,14.8%,18.9%,7.75% (active),32.9%,15.9%,-61.2% (active),25.4%,-2.71% (active),20.5%,4.1% (active),15.8%
COC(=O)CNC(=O)C(=O)c1c(O)c(O)c(C(C)C)c2cc(C)c(-c3c(C)cc4c(C(C)C)c(O)c(O)c(C(=O)C(=O)NCC(=O)OC)c4c3O)c(O)c12,17.8%,54.6%,22.1%,18.5%,5.29% (active),-7.96% (active),-0.907% (active),11%,33.9%,24.9%,14.7%,46.2%,-13.6% (active),53.8%,26.8%,1.96% (active),18.9%,52.1%,36.7%
CN(CCCCCCCCNc1ccnc2ccccc12)Cc1ccc(-c2ccc(-c3ccc(C#N)cc3)s2)cc1,21.1%,-66.9% (active),-66% (active),-11.2% (active),-76.3% (active),44.8%,-62.9% (active),-60.7% (active),-89.8% (active),-67.3% (active),-18.4% (active),-80.7% (active),-80.1% (active),-86% (active),-76.6% (active),-64.1% (active),-89% (active),-38.7% (active),-84% (active)
O=S(=O)(Cc1ccccc1)c1nc2ccccc2s1,56.3%,82.9%,93.8%,105%,103%,33.7%,13.2%,98.4%,88.9%,86.7%,13.5%,73.6%,85.1%,109%,79%,109%,92%,78.7%,18.3%
CCOC(=O)c1c(C)nc2c(c1N)/C(=C/c1ccc(OC)cc1)C(=O)N2Cc1ccc(F)cc1,-38.2% (active),8.52% (active),9.93% (active),-45.3% (active),2.95% (active),-55.6% (active),-69.6% (active),12%,-50.6% (active),-90.8% (active),4.12% (active),-21.3% (active),-54.7% (active),-78.6% (active),-23.6% (active),-1.56% (active),-20.5% (active),-52.7% (active),-56% (active)
COc1ccc(/C=C2\C=C(c3ccccc3)N(CCc3ccccc3)C2=O)cc1OC,68.4%,29.7%,8.42% (active),-30% (active),20.5%,-4.05% (active),42.5%,32.9%,8.93% (active),69%,47.6%,39.3%,29.6%,-3.29% (active),55.2%,26.8%,42.1%,69.3%,51.5%
c1ccc2c(c1)ncn2-c1nc2ccccc2n2c1nc1ccccc12,67.1%,78.4%,62.9%,50.1%,52.1%,88.5%,81.6%,81.7%,98.3%,89%,82.9%,128%,80.7%,88.8%,94.3%,90.2%,79.8%,104%,91.1%
O=C1NCC(=O)N(Cc2ccco2)[C@H]1Cc1ccccc1,100%,89%,112%,81.6%,103%,88.7%,88.2%,102%,95.1%,110%,107%,110%,89.1%,117%,102%,96.5%,97.9%,86.9%,98.2%

# — PubChem BioAssay (NCI)
